Reference: PubChem BioAssay
Active and inactive are the calls of the source. Rule as the data show it, unless noted: active = inhibition above about 33%; inactive = the rest.

Assays:
[1] = target: Nuclear receptor coactivator 3 (Homo sapiens) (UniProt Q9Y6Q9); experiment: SRC3 coactivator transcriptional activity inhibitors, confirmation, cell-based, luminescence, quadruplicate (AID 588792;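 active = mean inhibition over 43.08%, the solvent-only control mean plus 3 SD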;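 also: 0% = DMSO treated cells and 100% = gossypol at 36 µM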); details: HEK293 GAL4-SRC3 luciferase reporter, at 3.6 µM, stronger effect = higher value
[2] = tested on: transactivating tegument protein VP16 (Human herpesvirus 1), Gal4-VP16 luciferase reporter; experiment: VP16 transactivation inhibitors, counter-screen for SRC3 inhibitor project, cell-based, luminescence, high throughput (AID 588794; in the data active = inhibition above about 30%); details: mammalian cells, VP16-driven luciferase reporter luminescence; at 3.6 µM; stronger effect = higher value
[3] = target: Nuclear receptor coactivator 1 (Homo sapiens) (UniProt Q15788); experiment: SRC1 coactivator transcriptional activity inhibitors, confirmation, cell-based, luminescence, quadruplicate (AID 588820;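 active = mean inhibition above 46.68%, the untreated control wells mean plus 3 SD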;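 also: 0% = DMSO wells and 100% = gossypol 36 µM treated wells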); details: HEK293 GAL4-SRC1 luciferase reporter, at 3.6 µM, stronger effect = higher value
[4] = VP16 transactivation inhibitors, counter-screen for SRC1 inhibitor project, cell-based, luminescence, high throughput (AID 588824; in the data active = inhibition above about 25%); details: cell-based VP16 transactivation luciferase luminescence; at 3.6 µM; stronger effect = higher value
[5] = StAR promoter reporter inhibitors, counter-screen for LRH-1 inverse agonist project, cell-based, luminescence, high throughput (AID 651611; in the data active = inhibition above about 28%); details: StAR promoter luciferase reporter counterscreen, at 3.6 µM, stronger effect = higher value
[6] = target: Nuclear receptor subfamily 5 group A member 2 (Homo sapiens) (UniProt O00482); experiment: LRH-1 (NR5A2) inverse agonists, retest, confirmation, cell-based, luminescence (AID 651613; in the data active = inhibition above about 42%;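 also: HEK293T cells co-transfected with LRH-1 and StAR promoter luciferase reporter; 0% = vehicle wells and 100% = parental cells lacking receptor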); details: cell-based LRH-1 luciferase reporter, inverse agonism; at 3.6 µM; stronger effect = higher value
[7] = target: Steroidogenic factor 1 (Homo sapiens) (UniProt Q13285); experiment: SF1 (NR5A1) inverse agonists, counter-screen for LRH-1 inverse agonist project, cell-based, luminescence, high throughput (AID 651614; in the data active = inhibition above about 44%;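 also: cells cotransfected with StAR promoter reporter and SF1 expression vector; 0% = vehicle on cells with receptor and 100% = vehicle on cells lacking receptor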); details: cell-based SF1 luciferase reporter, at 3.6 µM, stronger effect = higher value
[8] = VP16 transactivation reporter inhibitors, counter-screen for LRH-1 inverse agonist project, cell-based, luminescence, high throughput (AID 651615); details: Gal4-VP16 luciferase reporter cells, at 3.6 µM, stronger effect = higher value

Measured: inhibition

Chain of Nuclear receptor coactivator 1 (Homo sapiens) (Q15788 whole entry, looked up, the tested form may be a part): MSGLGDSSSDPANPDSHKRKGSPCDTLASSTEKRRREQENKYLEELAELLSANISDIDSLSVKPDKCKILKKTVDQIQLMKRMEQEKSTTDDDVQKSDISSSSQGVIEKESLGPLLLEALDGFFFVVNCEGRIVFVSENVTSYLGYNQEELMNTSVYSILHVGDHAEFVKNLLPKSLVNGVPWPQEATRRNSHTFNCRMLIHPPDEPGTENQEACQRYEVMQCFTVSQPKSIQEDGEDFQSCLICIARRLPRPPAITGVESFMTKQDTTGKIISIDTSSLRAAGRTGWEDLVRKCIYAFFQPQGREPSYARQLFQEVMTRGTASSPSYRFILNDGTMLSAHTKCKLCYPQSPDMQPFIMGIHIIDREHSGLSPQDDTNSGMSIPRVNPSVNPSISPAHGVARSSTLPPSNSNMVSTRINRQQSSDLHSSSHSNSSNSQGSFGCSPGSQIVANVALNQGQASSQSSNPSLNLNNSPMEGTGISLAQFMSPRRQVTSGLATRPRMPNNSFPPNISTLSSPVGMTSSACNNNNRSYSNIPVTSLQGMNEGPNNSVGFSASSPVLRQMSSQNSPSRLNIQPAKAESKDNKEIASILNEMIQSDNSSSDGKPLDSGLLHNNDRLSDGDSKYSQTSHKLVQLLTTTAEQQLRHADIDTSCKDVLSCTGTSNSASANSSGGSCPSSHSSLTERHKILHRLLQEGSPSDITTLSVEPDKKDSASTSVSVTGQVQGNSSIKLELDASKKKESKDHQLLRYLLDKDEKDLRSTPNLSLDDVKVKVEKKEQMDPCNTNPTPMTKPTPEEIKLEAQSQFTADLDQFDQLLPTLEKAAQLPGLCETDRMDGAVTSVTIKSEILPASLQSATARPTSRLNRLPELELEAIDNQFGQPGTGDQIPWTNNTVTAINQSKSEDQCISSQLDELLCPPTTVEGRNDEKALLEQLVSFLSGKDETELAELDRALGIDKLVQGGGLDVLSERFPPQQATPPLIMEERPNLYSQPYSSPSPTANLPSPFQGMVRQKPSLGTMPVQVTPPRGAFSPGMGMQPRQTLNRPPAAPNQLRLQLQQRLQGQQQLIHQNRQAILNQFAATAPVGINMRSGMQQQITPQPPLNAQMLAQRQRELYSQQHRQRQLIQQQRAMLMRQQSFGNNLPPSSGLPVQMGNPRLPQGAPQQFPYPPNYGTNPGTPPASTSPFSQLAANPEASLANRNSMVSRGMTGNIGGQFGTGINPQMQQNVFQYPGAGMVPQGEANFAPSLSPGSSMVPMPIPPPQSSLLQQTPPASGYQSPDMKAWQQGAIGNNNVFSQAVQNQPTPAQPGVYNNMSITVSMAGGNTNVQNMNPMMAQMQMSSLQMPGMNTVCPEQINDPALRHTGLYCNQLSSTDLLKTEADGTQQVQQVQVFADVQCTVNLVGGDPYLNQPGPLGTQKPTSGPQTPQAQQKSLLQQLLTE
Chain of Steroidogenic factor 1 (Homo sapiens) (Q13285 whole entry, looked up, the tested form may be a part): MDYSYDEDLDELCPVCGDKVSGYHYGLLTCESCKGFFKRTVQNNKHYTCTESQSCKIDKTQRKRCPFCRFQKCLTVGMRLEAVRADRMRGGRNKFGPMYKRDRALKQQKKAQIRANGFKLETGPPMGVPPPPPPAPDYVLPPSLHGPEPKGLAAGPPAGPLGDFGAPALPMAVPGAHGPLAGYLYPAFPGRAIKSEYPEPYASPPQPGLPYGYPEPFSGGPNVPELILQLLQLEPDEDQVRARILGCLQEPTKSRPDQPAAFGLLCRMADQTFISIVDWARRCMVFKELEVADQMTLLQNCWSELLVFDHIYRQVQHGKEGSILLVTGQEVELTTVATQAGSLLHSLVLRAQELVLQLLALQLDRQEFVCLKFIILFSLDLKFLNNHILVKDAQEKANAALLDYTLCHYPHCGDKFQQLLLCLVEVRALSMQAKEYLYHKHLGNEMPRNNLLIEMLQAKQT
Chain of Nuclear receptor coactivator 3 (Homo sapiens) (Q9Y6Q9 whole entry, looked up, the tested form may be a part): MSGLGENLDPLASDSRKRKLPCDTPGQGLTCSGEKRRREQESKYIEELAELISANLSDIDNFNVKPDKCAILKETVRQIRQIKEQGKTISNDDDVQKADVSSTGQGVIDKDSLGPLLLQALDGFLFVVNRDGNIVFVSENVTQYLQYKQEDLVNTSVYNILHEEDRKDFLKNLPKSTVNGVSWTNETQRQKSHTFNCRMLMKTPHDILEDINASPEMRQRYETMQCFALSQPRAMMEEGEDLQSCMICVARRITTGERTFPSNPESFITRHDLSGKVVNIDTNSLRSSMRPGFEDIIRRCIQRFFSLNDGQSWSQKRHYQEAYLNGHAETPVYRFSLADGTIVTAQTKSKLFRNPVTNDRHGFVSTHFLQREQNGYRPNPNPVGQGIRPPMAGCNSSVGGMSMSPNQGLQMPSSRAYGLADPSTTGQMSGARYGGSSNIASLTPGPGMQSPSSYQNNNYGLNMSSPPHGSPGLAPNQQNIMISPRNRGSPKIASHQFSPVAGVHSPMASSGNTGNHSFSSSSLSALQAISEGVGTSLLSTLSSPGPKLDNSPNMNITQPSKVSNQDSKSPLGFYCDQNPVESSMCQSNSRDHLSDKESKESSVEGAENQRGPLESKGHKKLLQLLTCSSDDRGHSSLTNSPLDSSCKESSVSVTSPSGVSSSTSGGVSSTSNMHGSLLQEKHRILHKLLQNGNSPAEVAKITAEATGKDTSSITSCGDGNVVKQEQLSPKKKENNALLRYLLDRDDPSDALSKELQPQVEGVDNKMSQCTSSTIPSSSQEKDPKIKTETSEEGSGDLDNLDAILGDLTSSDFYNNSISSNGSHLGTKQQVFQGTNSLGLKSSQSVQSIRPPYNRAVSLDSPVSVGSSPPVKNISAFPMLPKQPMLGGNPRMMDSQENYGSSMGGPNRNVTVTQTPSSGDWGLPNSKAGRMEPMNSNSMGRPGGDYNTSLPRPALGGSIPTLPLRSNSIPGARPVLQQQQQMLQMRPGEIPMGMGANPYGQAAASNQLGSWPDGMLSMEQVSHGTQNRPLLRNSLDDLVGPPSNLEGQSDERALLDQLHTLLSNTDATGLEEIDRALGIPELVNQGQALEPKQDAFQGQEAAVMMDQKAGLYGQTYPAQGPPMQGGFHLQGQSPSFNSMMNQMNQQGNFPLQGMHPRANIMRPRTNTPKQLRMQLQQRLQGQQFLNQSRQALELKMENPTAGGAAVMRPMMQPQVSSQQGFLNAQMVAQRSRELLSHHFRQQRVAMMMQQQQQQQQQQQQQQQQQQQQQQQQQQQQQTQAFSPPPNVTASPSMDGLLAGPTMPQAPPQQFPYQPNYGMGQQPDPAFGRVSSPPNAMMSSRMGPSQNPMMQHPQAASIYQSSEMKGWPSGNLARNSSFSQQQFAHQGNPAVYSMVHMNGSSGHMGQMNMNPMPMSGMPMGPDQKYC
Chain of Nuclear receptor subfamily 5 group A member 2 (Homo sapiens) (O00482 whole entry, looked up): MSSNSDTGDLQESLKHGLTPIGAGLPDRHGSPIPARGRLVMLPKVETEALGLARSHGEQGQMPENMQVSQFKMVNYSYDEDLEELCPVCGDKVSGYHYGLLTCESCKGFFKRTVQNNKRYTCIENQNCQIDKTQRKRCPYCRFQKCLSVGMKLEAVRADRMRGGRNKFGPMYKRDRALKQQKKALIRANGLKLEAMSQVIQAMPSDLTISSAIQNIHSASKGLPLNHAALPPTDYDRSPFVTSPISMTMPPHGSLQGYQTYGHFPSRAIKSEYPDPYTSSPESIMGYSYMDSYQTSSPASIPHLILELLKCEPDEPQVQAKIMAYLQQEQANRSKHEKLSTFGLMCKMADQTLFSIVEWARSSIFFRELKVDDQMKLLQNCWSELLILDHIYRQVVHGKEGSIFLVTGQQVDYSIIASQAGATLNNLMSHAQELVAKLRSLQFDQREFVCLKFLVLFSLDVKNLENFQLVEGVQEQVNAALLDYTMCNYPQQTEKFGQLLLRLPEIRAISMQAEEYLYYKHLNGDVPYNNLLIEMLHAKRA

COc1ccc(C(=O)Nc2nc3ccccc3s2)c(OC)c1
active: [1] 92.8% | [2] 91.5% | [3] 84.7% | [4] 87.5% | [5] 93.4% | [6] 93.9% | [7] 92.3% | [8] 90.2%

CC(=NNC(=S)N1CC2CCC(CC2)C1)c1ccccn1
active: [2] 54.8% | [4] 49.8% | [5] 59.4% | [6] 98.3% | [7] 77.3% | [8] 64.6%
inactive: [1] 35.5% | [3] 1.55%

CCn1c(C)cc(C(=O)COC(=O)c2ccccc2[N+](=O)[O-])c1C
active: [1] 92.9% | [2] 90.4% | [3] 86.8% | [4] 86.1% | [5] 83.5% | [6] 83.8% | [7] 83.6% | [8] 81.4%

CCN(CC)c1ccc(/C=C/c2ccc3ccc(OC)cc3[n+]2CC)cc1
active: [1] 50.1% | [2] 74.8% | [4] 74.5% | [5] 67.8% | [6] 96.4% | [7] 90.8% | [8] 84.1%
inactive: [3] 42.6%

O=C(NC(Nc1nc2ccc([N+](=O)[O-])cc2s1)(C(F)(F)F)C(F)(F)F)c1cccnc1
active: [1] 62.8% | [2] 75.3% | [4] 75.3% | [5] 81.4% | [6] 104% | [7] 95.1% | [8] 88.7%
inactive: [3] 26.9%

C=C1C(=O)c2sccc2C(c2ccc(OC)c(OC)c2)C1COC(C)=O (stereo not drawn)
inactive: [3] 6.09%
active: [1] 67.7% | [2] 59% | [4] 58.4% | [5] 69.8% | [6] 95.4% | [7] 92.8% | [8] 82.4%

Cc1cccc(C(=O)Nc2sc3c(c2C(=O)O)CCCC3)c1
active: [2] 59.1% | [4] 58.2% | [5] 53.6% | [6] 85.8% | [7] 82.3% | [8] 68.9%
inactive: [1] 37.5% | [3] 25.5%

Cc1cc(C)cc(NS(=O)(=O)c2ccc3c(c2)c(=O)n(C)c(=O)n3C)c1
active: [1] 55.2% | [2] 36.5% | [3] 57.1% | [4] 38% | [5] 36.2% | [6] 54.4% | [8] 56.9%
inactive: [7] 41.3%

CN(Cc1cnc2nc(N)nc(N)c2n1)c1ccc(C(=O)NC(CCC(=O)O)C(=O)O)c2ccccc12 (stereo not drawn)
active: [1] 63.8% | [3] 68% | [5] 77.9% | [6] 45.5% | [7] 47.6%
inactive: [2] 15% | [4] 13.2% | [8] 12.9%

COc1cc(C=NO)nc(-c2ccccn2)c1
active: [1] 78.2% | [2] 43.5% | [3] 54% | [4] 36.5% | [5] 85.6% | [6] 96% | [7] 76.9% | [8] 45.7%

CCCCC(=O)NC(c1ccccc1Cl)c1ccc2cccnc2c1O (stereo not drawn)
active: [2] 32.7% | [4] 50.9% | [5] 74.1% | [6] 76.5% | [7] 80.8% | [8] 74.4%
inactive: [1] 26.3% | [3] 41%

CC(C)(O)C#Cc1ccc([C@@H]2C[C@H]3CN(c4ccccc4)C(=O)[C@]34CCCN24)s1
active: [2] 41.9% | [4] 42.1% | [5] 61.3% | [6] 82% | [8] 88.8%
inactive: [1] 42.9% | [3] 45.8% | [7] 28.3%

CN(Cc1cnc2nc(N)nc(N)c2n1)c1ccc(C(=O)NC(CCC(=O)O)C(=O)O)cc1C(F)(F)F (stereo not drawn)
inactive: [2] 7.16% | [4] 5.94% | [8] 21.3%
active: [1] 60.4% | [3] 51.9% | [5] 79.6% | [6] 56.4% | [7] 49.1%

CC(C)(C)c1ccc(-c2cn(-c3ccc(Br)cc3)c3[n+]2CCCS3)cc1
active: [1] 51.1% | [2] 59.4% | [3] 52.1% | [4] 61% | [5] 47.8% | [6] 107% | [7] 80.7% | [8] 89.2%

NC(=S)NN=Cc1nccc2c(C(F)(F)F)cccc12
active: [1] 86.8% | [2] 69.7% | [3] 63.9% | [4] 56.4% | [5] 89.7% | [6] 100% | [7] 93.2% | [8] 66.5%

COc1ccc(NC(=O)c2sc(=O)n(Cc3cccc(C(F)(F)F)c3)c2C)cc1OC
inactive: [1] 24.9% | [3] 19%
active: [2] 57.4% | [4] 52.7% | [5] 46% | [6] 67.8% | [7] 69% | [8] 73.9%
